The panel holds about 83,000 compounds, 20% with a hit somewhere; the sample as a whole holds those more often.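 Activity criterion: percent growth below 10, measured after cells in 96-well plates were exposed to a single compound concentration for 48 hours.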 Unmarked numbers belong to inactive results. The source made the active and inactive calls.

Experiment in all cases: NCI-60 one-dose screen, 48 h (100 = growth as untreated, 0 = no growth, -100 = all killed)
For assay [1], the system named is SNB-75 CNS. As to conditions: 10 µM unless noted.
The test system of assay [2] is SNB-19 CNS. Conditions: 10 µM unless noted.
For assay [3], the system named is U251 CNS. As to conditions: 10 µM unless noted.
For assay [4], the system named is PC-3 prostate. As to conditions: 10 µM unless noted.
In assay [5] the test system is UACC-62 melanoma. As to conditions: 10 µM unless noted.
Assay [6] deals with LOX IMVI melanoma. As to conditions: 10 µM unless noted.
Assay [7] concerns SK-MEL-28 melanoma. As to conditions: 10 µM.
Assay [8] concerns SK-MEL-2 melanoma. Conditions: 10 µM unless noted.
Assay [9] relates to EKVX NSCLC. Conditions: 10 µM unless noted.
Assay [10] deals with SN12C renal. Conditions: 10 µM unless noted.
Assay [11] deals with UO-31 renal. As to conditions: 10 µM unless noted.
Assay [12] has as its system TK-10 renal. Conditions: 10 µM unless noted.
Assay [13] concerns ACHN renal. As to conditions: 10 µM unless noted.
The subject of assay [14] is CAKI-1 renal. As to conditions: 10 µM unless noted.
The test system of assay [15] is A498 renal. As to conditions: 10 µM unless noted.
Assay [16] has as its system CCRF-CEM leukemia. Conditions: 10 µM unless noted.
Assay [17] deals with MOLT-4 leukemia. As to conditions: 10 µM unless noted.
The subject of assay [18] is SK-MEL-5 melanoma. As to conditions: 10 µM unless noted.
Assay [19] deals with SR leukemia. Conditions: 10 µM unless noted.

`O=C(Nc1ccc(Br)cc1F)c1cc(Cl)ccc1O`: the growth was -34.7% (active) in assay [1]; 14% in [2]; -0.181% (active) in assay [3]; -5.33% (active) in assay [4]; -24.9% (active) in assay [5]; 1.68% (active) in [6]. Moreover, the growth in assay [7] is -6.77% (active); in assay [8], -25.8% (active); in assay [9], 8.37% (active); in assay [10], -5.66% (active); in assay [11], 9.99% (active); in assay [12], 0.819% (active). Moreover, the growth in [13] is 0.275% (active); in assay [14], -21.3% (active); in assay [15], -70.2% (active); in assay [16], 5.57% (active); in assay [17], -28.1% (active).

With `CC[C@H](C)[C@@H](C(=O)OC)n1cc(CNC(=O)[C@@H](Cc2ccccc2)NC(=O)OCc2ccccc2)nn1`, the growth in assay [1] is 101%; in assay [2] it was 93.2%; in [3] it was 91.5%; in assay [4], 100%; in [18], 103%; in [5], 94.6%. Also, the growth was 99.5% in [6]; 110% in assay [7]; 105% in assay [8]; 92.6% in assay [9]; 94.6% in [10]; 76.7% in assay [11]. Also, the growth in [12] was 101%; in assay [14], 83.4%; in assay [15] it was 83.3%; in assay [16], 85.1%; in assay [17], 69.1%; in assay [19], 103%.

Turning to `CC(=O)c1ccc(Nc2nc(NCCO)nc(Nc3ccc(Cl)cc3)n2)cc1`, the growth is 77.5% in assay [1]; 92.4% in assay [2]; 99.7% in [3]; 90.5% in assay [4]; 74.9% in [18]; 78% in assay [5]. Further, the growth in assay [6] is 87.9%; in [7] it was 95.2%; in [8], 95.2%; in assay [9], 80.2%; in [10], 95.8%; in assay [11], 81.3%. For the same compound, the growth in assay [12] was 108%; in assay [13] it was 87.8%; in assay [15], 72.9%; in assay [16], 89.4%; in [17] it was 83.9%; in assay [19], 64.7%.

Regarding `O=C(Nc1ncc(Cc2cccc(C(F)(F)F)c2)s1)C1COc2ccccc2O1` (stereo not given), the growth is 83.3% in [1]; 89.9% in assay [2]; 83.8% in [3]; 89.8% in assay [18]; 65.3% in [5]; 94.8% in [6]. Moreover, the growth is 87.5% in [7]; 88% in assay [8]; 75.5% in assay [9]; 88.8% in [10]; 73.7% in [11]; 97.1% in assay [12]. Also, the growth in assay [13] is 97.4%; in [14], 84.2%; in assay [15] it was 106%; in assay [16], 86.7%; in assay [17], 80.2%; in [19], 106%.

For the compound `COc1cc(/C=C/C(=O)c2ccc(Cl)cc2)cc(CN2CCCCC2)c1O`, the growth was 70.9% in assay [1]; 85.4% in assay [2]; 74.6% in assay [3]; 90.6% in [4]; 87.4% in assay [5]; 87.4% in assay [6]. The growth in [7] was 97.9%; in [8] it was 108%; in assay [9], 89.5%; in assay [10] it was 93.1%; in assay [11] it was 58.5%; in assay [12], 115%. The growth in assay [13] was 87.1%; in assay [14], 85.2%; in [15] it was 82.6%; in [16] it was 58.8%; in assay [17], 64.3%; in assay [19], 34%.

As for `CCN(CC)CCCNc1ccnc2cc3ccccc3cc12`, the growth was 36.6% in assay [1]; 71.3% in [2]; 46.8% in [3]; 60.7% in assay [4]; 50.6% in assay [18]; 69.8% in assay [5]. Moreover, the growth in assay [6] was 53.9%; in [7] it was 65.3%; in assay [8], 57%; in assay [10], 87.6%; in [11], 106%; in [12], 83.8%. The growth in [13] was 70.7%; in [14], 75.3%; in [15], 94%; in assay [16], 91.1%; in [17], 87.3%; in assay [19], 77.5%.

For `CN(C)CCNc1cc(-c2ccccc2)nc2ccccc12`, the growth in assay [1] is -69.3% (active); in [2], 54.2%; in assay [3], -69% (active); in assay [4] it was -38.5% (active); in assay [18] it was -74.3% (active); in assay [5], -75.9% (active). Also, the growth was -84% (active) in assay [6]; -90.7% (active) in assay [7]; -45.2% (active) in assay [8]; -88.5% (active) in assay [10]; -94.2% (active) in assay [11]; -68% (active) in assay [12]. Also, the growth in assay [13] was -27.5% (active); in assay [14], -36.1% (active); in assay [15], 52.4%; in [16] it was -9.11% (active); in [17] it was 0.855% (active); in assay [19] it was -23.1% (active).

Source of the values: PubChem BioAssay (NCI).
